Assay [1] in a line: Tanguay_ZF_120hpf_AXIS_legacy: (Legacy) Oregon State University Tanguay Lab 120 Hour Post-fertilization zebrafish Assay for Body Axis Malformation (AID 2283635).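 On AC50: potency for an increased fraction of larvae scored with body axis malformation.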 In outline:
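Each dechorionated embryo was exposed alone from 6 hpf, with DMSO at 0.64% (vol/vol) and trimethyltin chloride 5 uM as positive control. Axis malformation was recorded at 120 hpf unless the embryo had died.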

A short description of assay [2]: Tanguay_ZF_120hpf_EYE_legacy: (Legacy) Oregon State University Tanguay Lab 120 Hour Post-fertilization zebrafish Assay for Eye Malformation (AID 2283636).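 Further: binary presence or absence of eye malformation scored by brightfield in 120 hpf larvae.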 In outline: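 Dechorionated Tropical 5D zebrafish embryos, one per well from 6 hpf, static exposure to 120 hpf at 28C, 0.64% DMSO. Eye malformation scored present/absent by brightfield; dead embryos not scored.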

Assay [3] is described as follows: Tanguay_ZF_120hpf_JAW_legacy: (Legacy) Oregon State University Tanguay Lab 120 Hour Post-fertilization zebrafish Assay for Jaw Malformation (AID 2283638). In outline: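 Wild-type 5D embryos, chorion removed at 4 hpf, dosed singly from 6 hpf; 28C static, sealed, foil-covered, to 120 hpf. Endpoint: jaw defect yes/no (brightfield); mortality excludes scoring.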
The nature of assay [4]: Tanguay_ZF_120hpf_OTIC_legacy: (Legacy) Oregon State University Tanguay Lab 120 Hour Post-fertilization zebrafish Assay for Otic Vesicle Malformation (AID 2283639). The essentials: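 Otic vesicle malformation is read as a yes/no morphology call at 120 hpf. Exposure is static at 28C with 0.64% (vol/vol) DMSO; embryos that die are excluded from non-mortality endpoints.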
Assay [5] is described as follows: Tanguay_ZF_120hpf_PE_legacy: (Legacy) Oregon State University Tanguay Lab 120 Hour Post-fertilization zebrafish Assay for Pericardial Edema (AID 2283640).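 On AC50: potency for increased incidence of pericardial edema versus DMSO baseline.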 The essentials: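 Zebrafish larvae are exposed from early development to 120 hpf at 28C, with 0.64% DMSO final. Each surviving larva receives a yes/no pericardial edema call by brightfield imaging, analysed relative to the DMSO baseline.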

Assay [6] can be described thus: Tanguay_ZF_120hpf_BRAI_legacy: (Legacy) Oregon State University Tanguay Lab 120 Hour Post-fertilization zebrafish Assay for Brain Malformation (AID 2283641). In outline: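 Static exposure of staged wild-type embryos until 120 hpf, kept at 28C with light excluded and final DMSO of 0.64% (vol/vol). Presence or absence of brain malformation was noted under brightfield; mortality precluded scoring.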

Assay [7] is described as follows: Tanguay_ZF_120hpf_SOMI_legacy: (Legacy) Oregon State University Tanguay Lab 120 Hour Post-fertilization zebrafish Assay for Somite Malformation (AID 2283647). In outline: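 Somitogenesis defects are recorded as binary calls in whole larvae at 120 hpf after continuous static chemical exposure starting at 6 hpf in dechorionated 5D embryos. DMSO serves as negative control and baseline.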

Assay [8] in a line: Tanguay_ZF_120hpf_PFIN_legacy: (Legacy) Oregon State University Tanguay Lab 120 Hour Post-fertilization zebrafish Assay for Pectoral Fin Malformation (AID 2283648).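 Further: each larva judged yes or no for fin defect by brightfield with dead larvae skipped.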 In outline: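 Dechorionated Tropical 5D wild-type zebrafish embryos, one per well, statically exposed from 6 to 120 hpf at 28C with 0.64% DMSO final. Pectoral fin malformation scored present/absent by brightfield at 120 hpf; not scored in dead embryos.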

Assay [9] can be described thus: Tanguay_ZF_120hpf_CFIN_legacy: (Legacy) Oregon State University Tanguay Lab 120 Hour Post-fertilization zebrafish Assay for Caudal Fin Malformation (AID 2283649). The essentials: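 Single dechorionated 5D wild-type embryos are dosed at 6 hpf (final DMSO 0.64%) and held statically at 28C. Caudal fin malformation is recorded as present or absent at 120 hpf under brightfield, excluding dead embryos.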

A short description of assay [10]: Tanguay_ZF_120hpf_PIG_legacy: (Legacy) Oregon State University Tanguay Lab 120 Hour Post-fertilization zebrafish Assay for Pigmentation Malformation (AID 2283650). The essentials: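 Dechorionated Tropical 5D wild-type embryos, one per well from 6 hpf, statically exposed at 28C in the dark until 120 hpf, 0.64% DMSO final. Pigmentation scored present/absent by brightfield microscopy; dead embryos not scored; fitted versus DMSO.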

The nature of assay [11]: Tanguay_ZF_120hpf_CIRC_legacy: (Legacy) Oregon State University Tanguay Lab 120 Hour Post-fertilization zebrafish Assay for Circulatory Malformation (AID 2283651). The essentials: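 Using wild-type Tropical 5D zebrafish, we exposed dechorionated embryos from 6 to 120 hpf in embryo medium with 0.64% DMSO. Circulatory defects were scored as present or absent; 5uM trimethyltin chloride served as positive control.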

Assay [12] is described as follows: Tanguay_ZF_120hpf_SWIM_legacy: (Legacy) Oregon State University Tanguay Lab 120 Hour Post-fertilization zebrafish Assay for Swim Bladder Malformation (AID 2283654).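 Further: swim bladder malformation in each larva scored yes or no under brightfield.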 The essentials:
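Dechorionated wild-type Tropical 5D zebrafish embryos, one per well from 6 hpf, were statically exposed at 28C until 120 hpf in 0.64% DMSO. Swim bladder malformation scored as present/absent by brightfield microscopy; not scored in dead larvae.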

Assay [13] in a line: Tanguay_ZF_120hpf_TRUN_legacy: (Legacy) Oregon State University Tanguay Lab 120 Hour Post-fertilization zebrafish Assay for Truncated Body (AID 2283655). In outline: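 Single dechorionated zebrafish embryos received test chemical from 6 hpf in 0.64% DMSO, kept at 28C. At 120 hpf, brightfield inspection noted any truncated body.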
Assay [14] in a line: Tanguay_ZF_120hpf_NC_legacy: (Legacy) Oregon State University Tanguay Lab 120 Hour Post-fertilization zebrafish Assay for Notochord and Tail Malformation (AID 2283656). In outline:
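Dechorionated 5D zebrafish, 1/well from 6 hpf; static exposure to 120 hpf, 28C, sealed, dark; final DMSO 0.64% v/v. NC scored binary (present/absent); dead embryos not scored. Fit vs DMSO baseline, gain direction.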

Read-out in assay [15]: Broad substrate specificity ATP-binding cassette transporter ABCG2 (Homo sapiens) (UniProt Q9UNQ0)
Briefly: CLD_ABCG2_6hr: CellzDirect (CLD) Gene Expression Assay for ABC Transporter (ABCG2) at 6 hours (AID 2283660). The essentials:
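Primary human hepatocytes dosed daily with chemicals at multiple concentrations (0.2% DMSO vehicle), harvested 6 h after dosing. ABCG2 mRNA induction read by quantitative nuclease protection assay (qNPA) chemiluminescence; gain of signal fitted against DMSO baseline.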

A short description of assay [16]: Tanguay_ZF_120hpf_SNOU_legacy: (Legacy) Oregon State University Tanguay Lab 120 Hour Post-fertilization zebrafish Assay for Snout Malformation (AID 2283637). The essentials:
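Dechorionated tropical 5D wild-type zebrafish embryos exposed statically from 6 to 120 hpf at 28C, one per well, in 0.64% DMSO. Snout malformation scored as present/absent by brightfield at 120 hpf; dead embryos not scored.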

Read-out in assay [17]: solute carrier (SLC22A6), SLC22A6 (gene 9356)
Briefly: LTEA_HepaRG_SLC22A6: Life Technologies and Expression Analysis (LTEA) Assay for solute carrier (SLC22A6) using HepaRG (AID 2283653; active means hit-call score of the fitted dose curve at least 0.9, where 1 is the maximum; inactive means score below 0.9). The settings on record: mRNA level, 48 h; actives raise or lower the signal. The essentials: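 Gene-expression endpoint in HepaRG hepatic cells: duplicate 8-point concentration-response, highest 100 uM, 48 h treatment in serum-free medium with 0.5% DMSO. SLC22A6 expression measured by qRT-PCR, normalised to ACTB/GAPDH/POLR2A.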

Read-out in assay [18]: matrix metalloproteinase-1 (MMP1), MMP1 (gene 4312)
As to the kind of experiment: LTEA_HepaRG_MMP1: Life Technologies and Expression Analysis (LTEA) Assay for matrix metalloproteinase-1 (MMP1) using HepaRG (AID 2283658; active means hit-call score of the fitted dose curve at least 0.9, where 1 is the maximum; inactive means score below 0.9). The conditions noted are these: mRNA level, 48 h; actives raise or lower the signal. The essentials:
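In this screen, human liver HepaRG cultures receive each chemical in duplicate for 48 h (top 100 uM, 0.5% DMSO). MMP1 expression is then quantified by TaqMan qRT-PCR with ACTB/GAPDH/POLR2A normalization.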

Read-out in assay [19]: ABC Transporter (ABCB1), ABCB1 (gene 5243)
As to the kind of experiment: CLD_ABCB1_6hr: CellzDirect (CLD) Gene Expression Assay for ABC Transporter (ABCB1) at 6 hours (AID 2283659).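 Further: hits raise ABCB1 transcript above the DMSO vehicle baseline.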 In outline: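 Primary human hepatocytes (two donor preparations) dosed daily for two days with chemicals at multiple concentrations, 0.2% DMSO vehicle; harvested 6 h post-dose. ABCB1 mRNA induction quantified by qNPA chemiluminescence; gain-of-signal fitted versus DMSO.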

We go through 5 molecules from PubChem BioAssay (EPA / NIEHS).

One may read the AC50 as the midpoint of the concentration-response curve, whichever way the signal moves.

Structures are written as SMILES. Results filed as inconclusive are left out. Calls of active or inactive are those of the source. How the source made its calls, unless noted: active means hit-call score of the fitted dose curve at least 0.9, where 1 is the maximum; inconclusive means response in the unintended direction; inactive means score below 0.9.

Sequence of Broad substrate specificity ATP-binding cassette transporter ABCG2 (Homo sapiens) (Q9UNQ0 whole entry, looked up): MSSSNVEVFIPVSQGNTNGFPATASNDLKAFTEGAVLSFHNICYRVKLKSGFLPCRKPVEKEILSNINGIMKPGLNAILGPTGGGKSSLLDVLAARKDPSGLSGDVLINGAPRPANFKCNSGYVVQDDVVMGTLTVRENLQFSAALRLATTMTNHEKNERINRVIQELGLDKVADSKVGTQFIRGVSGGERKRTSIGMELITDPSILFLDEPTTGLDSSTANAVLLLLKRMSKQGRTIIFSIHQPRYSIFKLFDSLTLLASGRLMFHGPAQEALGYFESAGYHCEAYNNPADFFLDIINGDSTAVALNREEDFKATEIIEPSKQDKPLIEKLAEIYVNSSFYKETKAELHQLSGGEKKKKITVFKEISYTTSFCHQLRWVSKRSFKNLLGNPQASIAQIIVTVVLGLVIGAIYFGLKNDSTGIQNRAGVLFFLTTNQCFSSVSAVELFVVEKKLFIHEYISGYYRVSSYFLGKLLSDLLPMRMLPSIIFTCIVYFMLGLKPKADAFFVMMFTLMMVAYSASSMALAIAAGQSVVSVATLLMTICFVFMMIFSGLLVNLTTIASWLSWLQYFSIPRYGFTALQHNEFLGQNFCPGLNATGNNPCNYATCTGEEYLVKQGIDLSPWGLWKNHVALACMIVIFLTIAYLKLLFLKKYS

`Oc1cc(Cl)ccc1Oc1ccc(Cl)cc1Cl`: the molecule was called inactive in assay [1], in assay [2], in assay [3], in assay [4], in assay [5] and in assay [6]. Further, the outcome in [7], in assay [8], in assay [9], in assay [10], in assay [11] and in [12] was inactive. For the same molecule, the outcome in assay [13] and in assay [14] was inactive.
Consider `C#CCN1C(=O)COc2cc(F)c(N3C(=O)C4=C(CCCC4)C3=O)cc21`, for which the result in assay [1], in [2], in assay [3], in assay [4], in assay [5] and in assay [6] was inactive. Besides, the result in assay [7], in [8], in assay [9], in assay [10], in [11] and in assay [12] was inactive. In addition, the call in assay [14] was inactive.
Turning to `O=S1OCC2C(CO1)C1(Cl)C(Cl)=C(Cl)C2(Cl)C1(Cl)Cl` (stereo not given), the call in assay [1], in assay [2], in assay [3], in [4], in [5] and in assay [6] was inactive. The molecule was called inactive in assay [7], in assay [8], in [9], in assay [10], in assay [11] and in assay [12]. Moreover, the outcome in assay [13] and in [15] was inactive.
For the molecule `N#Cc1c(Cl)c(Cl)c(Cl)c(C#N)c1Cl`, the molecule was classed as inactive in assay [1], in [2], in assay [16], in assay [3], in assay [4] and in [5]. Further, the call in [6], in [7], in assay [8], in assay [9], in assay [10] and in assay [11] was inactive. Also, the outcome in assay [17], in [12] and in assay [14] was inactive. The AC50 in assay [13] is 47.8 µM (active); in assay [18] it was 13.3 µM (active); in [15], 20 µM (active).
`CC[C@H](C)[C@H]1O[C@]2(C=C[C@@H]1C)C[C@@H]1C[C@@H](C/C=C(\C)[C@@H](O[C@H]3C[C@H](OC)[C@@H](O[C@H]4C[C@H](OC)[C@@H](O)[C@H](C)O4)[C@H](C)O3)[C@@H](C)/C=C/C=C3\CO[C@@H]4[C@H](O)C(C)=C[C@@H](C(=O)O1)[C@]34O)O2` (tested in a mixture with another compound): the figures for the half-maximal activity concentration (AC50) in assay [1], in assay [5] and in assay [6] were 8.9 µM (active), 0.808 µM (active) and 15.6 µM (active), respectively. Besides, the molecule was classed as inactive in assay [2], in [3], in assay [4], in assay [7], in [8] and in assay [9]. The call in assay [10], in [11], in assay [12], in assay [13], in assay [14] and in assay [19] was inactive. Also, the call in assay [15] was inactive.
